Assay outcomes: PubChem, National Center for Advancing Translational Sciences (NCATS)
Rows were chosen to be rich in hits. Some 17% of all compounds tested hit in one or more screens of this group.
ClpP mod: qHTS Assay for Activators of ClpP; AID 651965, 2013; 340,000 compounds, 1.9% hits; ATP-dependent Clp protease proteolytic subunit (Bacillus subtilis (strain 168)), P80244; Potency, µM (top dose mostly 57.5 µM), for inactives: at the highest dose activity change, negative = active; purified B. subtilis ClpP, FRET peptide cleavage, 20 min; active means well fitted falling curve with a large enough effect; inconclusive means small, poorly fitted or top-dose-only effect; inactive means no such curve, though single readings can be large or run the other way; further: the source files actives as falling curves though it sought activators and does not explain the sign; nearly all actives have a fitted effect of over 65% in size
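Buffer: 100 mM Tris/HCl pH8, 100 mM KCl, 0.05% low protease BSA, 2.5% glycerol, 0.01% Tween-20. ClpP 10 microg/mL final; 20 min RT; delta FRET normalized to ADEP and DMSO controls.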
TDP1 cell noCPT: qHTS for Inhibitors of human tyrosyl-DNA phosphodiesterase 1 (TDP1): qHTS in cells in absence of CPT; DT40 Tdp1-/- hTDP1 cells, no CPT, ATP luminescence, 48 h; Potency, µM (titrated, usually from 46.2 µM), for inactives: at the top dose activity change, negative = growth inhibition, usual class: inhibitors; 420,000 compounds, 15% hits; AID 686978, 2013; further: on the % scale 0 is the no-effect control and ±100 the full control effect; nearly all actives have a fitted effect of over 55% in size
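DT40 Tdp1-/-;hTDP1 cells, no CPT (DMSO vehicle only), 400 cells/well; compounds pin-transferred; ≥48 hr, 37 °C; CellTiter-Glo 30 min RT dark, luminescence read.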
TDP1 cell CPT: growth inhibition of DT40 Tdp1-/-;hTDP1 cells with camptothecin (screen for TDP1 inhibitors); Potency, µM (series often up to 46.2 µM), for the others: at the top dose activity change, negative = growth inhibition, usual class: inhibitors; chicken DT40 Tdp1-/-;hTDP1 cells + 20 nM CPT, ATP luminescence, 48 h; 420,000 compounds, 12% hits; further: on the % scale 0 is the no-effect control and ±100 the full control effect; nearly all actives have a fitted effect of over 55% in size
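Cell growth measured by CellTiter-Glo luminescence after a minimum 48 h, 37 C compound exposure with 20 nM CPT in Tdp1-knockout DT40 cells stably expressing hTDP1, seeded 400/well; qHTS titration format.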
TDP1 block: TDP1 (human) enzyme inhibition | 350,000 compounds, 0.28% hits | recombinant TDP1, AlphaScreen DNA substrate cleavage | Q9NUW8 | Potency, µM (highest dose often 130 µM), without a hit: at the top dose activity change, negative = inhibition, actives largely listed as inhibitors; further: on the % scale 0 is the no-effect control and ±100 the full control effect; nearly all actives have a fitted effect of over 40% in size
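Recombinant human Tdp1 (E. coli-expressed, 1 nM final) preincubated with compounds 15 min at room temperature, then 5'-biotin/3'-phosphotyrosine-FITC DNA substrate (15 nM final) added for 5 min. AlphaScreen beads (10 ug/ml final) added 10 min; cleavage lowers signal.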
Active calls of the source: *; u = inconclusive; x = not tested or not shown; [ ] = another dose, or the depositor's remark. Unless noted, the call rests on the fitted dose curve; in most records, active means well fitted curve in the direction sought with a large enough effect; inconclusive means small, poorly fitted or top-dose-only effect, or another doubt; inactive means no such curve, though single readings can be large; an effect the other way counts as inactive or inconclusive. Potency means the concentration at half of the fitted maximal effect.

SMILES | ClpP mod | TDP1 cell noCPT | TDP1 cell CPT | TDP1 block
O=S(=O)(NCCc1ccccc1)c1cccc2nsnc12 | -1% | -12% | -3% | 1%
CCCN1CCC(=O)N([C@H](CSc2ccccc2)Cc2ccccc2)CC1 | 0% | 11µM* | 11µM* | x
O=C(CN1C(=O)C(c2ccc(F)cc2)=NC12CCCCCC2)Nc1ccccc1Cl | -1% | 23µM* | u | 0%
CSc1ncccc1C(=O)N1CCc2nnc(C(NC(=O)c3ccoc3)C(C)C)n2CC1 (centres undefined) | x | -1% | 0% | x
Cc1ccc(Nc2nc(N)c([N+](=O)[O-])c(N3CCC(C)CC3)n2)cc1C | u | u | u | 7%
COc1ccc(-c2cnc(C)o2)cc1S(=O)(=O)Nc1ccc(F)cc1F | -1% | -22% | 1% | 4%
CCc1ccccc1NC(=O)C1=CN2CCS(=O)(=O)N=C2C=C1 | u | -18% | 3% | -8%
CCC(=O)Nc1cc2c(C)cc(=O)oc2cc1C | 32µM* | 2% | 6% | 0%
O=C(/C=C/c1ccc(S(=O)(=O)NCc2ccco2)cc1)NCc1cccc(Cl)c1 | -3% | u | u | 8%
CN1/C(=C\C(=O)CSc2ncn[nH]2)C(C)(C)c2ccccc21 | -7% | u | u | 3%
CCOC(=O)c1c(-c2cccc([N+](=O)[O-])c2)csc1NC(=O)C1CC1 | -3% | 21µM* | 18µM* | 6%
Cc1nccn1-c1c([N+](=O)[O-])c(=O)n(C)c2ccccc12 | -1% | -21% | 8% | -6%
CCOc1ccc(C(=O)Nc2ccc3nc(N4CCN(CC)CC4)cc(C)c3c2)cc1 | x | 26µM* | u | x
CC1CCCCC1NC(=O)C1CCN(c2c3c(nc4ncnn24)CCC3)CC1 (centres undefined) | x | 12µM* | -29% | -1%
CCOC(=O)c1c(C)[nH]c(C)c1S(=O)(=O)NCC(=O)N1CCN(c2cccc(C)c2)C(C)C1 (centres undefined) | -1% | u | u | 8%
C/C(=N\NC(=S)NCc1ccccc1)c1ccc(C)o1 | x | 5.2µM* | u | 5%
Nc1nc(Cl)nc2c1ncn2[C@H]1C[C@H](O)[C@@H](CO)O1 | -3% | 0.21µM* | 0.18µM* | 3%
OC(c1ccccc1)(c1ccccc1)C1CCN(CCCOc2ccc(F)cc2)CC1 | 1% | u | u | x
O=C(NCCc1ccccc1)C1CCC(Cn2c(=O)c3ccccc3n(Cc3cccc(Cl)c3)c2=O)CC1 (centres undefined) | x | 15µM* | u | x
Cc1cc2ccccc2n1CCNC(=O)c1cccc(Cl)c1 | -4% | 7.3µM* | 15µM* | 0%
O=C(C1CCCN(S(=O)(=O)c2cccc3nonc23)C1)N1CCN(c2ccccc2Cl)CC1 (centres undefined) | -1% | 16µM* | 23µM* | -2%[12.3 µM]
CCc1cccc(NS(=O)(=O)c2ccc(-n3cccn3)cc2)c1 | 1% | 21µM* | 16µM* | 6%
CC(C)(CC(=O)O)CC(=O)NNc1ncccc1C#N | x | -8% | 1% | -3%
Cc1ccc(S(=O)(=O)N2CCN(CC(=O)NC3CCCc4ccccc43)CC2)cc1C (centres undefined) | 1% | 18µM* | u | 8%
CN1CCN(c2ccc(CNC(=O)c3ccc(-c4ccnn4C)c4ccoc34)cc2)CC1 | -1% | u | u | x
SMILES | ClpP mod | TDP1 cell noCPT | TDP1 cell CPT | TDP1 block
CC1CCC(C(C)C)C(OC(=O)Cn2c(-c3ccc(F)cc3)[n+](C)c3ccccc32)C1 (centres undefined) | -11% | 2.3µM* | 2.3µM* | -1%
COc1ccc(NC(=O)c2cccc3c(-c4cccnc4)coc23)cc1 | 4% | 21µM* | 12µM* | x
CCOC(=O)Cc1cc(-c2ccc(O)cc2)nc2ccc3ccccc3c12 | 32µM* | u | u | 1%
CCOC(=O)N1CCN(Cc2nc(N)nc(Nc3ccc(Oc4ccccc4)cc3)n2)CC1 | -1% | 16µM* | u | 8%
O=C(NC1CCCc2ccccc21)c1ccc2c(c1)sc1nc(-c3ccccc3)cn12 (centres undefined) | u | 18µM* | 8.2µM* | 1%
CCCCn1cc(S(=O)(=O)c2ccc(C)c(C)c2)c(=O)c2cc(F)c(N(CC)CC)cc21 | -24% | 8.2µM* | 7.3µM* | -1%
CCN1CCc2c(sc(NC(=O)c3ccc(S(=O)(=O)N(C)CC4CCCO4)cc3)c2C(N)=O)C1 (centres undefined) | 2% | 21µM* | -36% | 5%
O=C(C[C@H]1C/C=C\CC[C@@H](Cc2ccc(F)cc2)C(=O)O[C@@H](c2ccccc2)CNC1=O)N[C@H](CO)Cc1ccccc1 | -1% | u | 18µM* | 0%
CCCC[C@@H]1Cc2[nH][nH]c(=O)c2[C@H](c2ccc3ccccc3c2)O1 | 1% | 18µM* | -1% | x
CCCCn1c(CN2CCN(c3cccc(Cl)c3)CC2)nc2c1c(=O)[nH]c(=O)n2C | -1% | 3.3µM* | 3.3µM* | -2%
CC(C)NC(=O)C1(C)Cc2c(-c3ccc(N(C)C)cc3)ccnc2O1 (centres undefined) | 5% | 4.1µM* | 4.1µM* | x
OC(c1cc(-c2ccc(Cl)cc2)nc2ccccc12)C1CCCCN1 (centres undefined) | 1% | 26µM* | 23µM* | 3%
Cc1nc(SC(C(=O)c2ccccc2)c2ccccc2)nc2ccccc12 (centres undefined) | -1% | u | u | 3%
CCN(CC)CCNC(=O)C1c2cc(OC)c(OC)cc2C(=O)N(C)C1c1cccs1 (centres undefined) | -19% | 21% | -8% | 5%
COc1ccccc1-c1nnc(SCC(=O)Nc2ccc(Cl)cc2Cl)o1 | 0% | -23% | -17% | 3%
CCC(C(=O)Nc1ccc(C(C)C)cc1)n1nc(C)n2c(cc3cc(C)ccc32)c1=O (centres undefined) | 4% | u | 23µM* | 3%
O=C(Cc1coc2cc3c(cc12)CCC3)NCC1(N2CCCCC2)CCCCC1 | x | u | u | 3%
CCSc1ccc(-c2cc(NC=O)c3ncc(-c4cccc(C(=O)NCCN(C)C)c4)n3c2)cc1 | -29% | 3.3µM* | 4.6µM* | x
COc1cccc(C(=O)NCC(c2ccc(N(C)C)cc2)N2CCCC2)c1OC (centres undefined) | -1% | u | 12µM* | 4%
CC1(c2ccccc2)NC(=O)N(CC(=O)Nc2ccc(Cl)c(S(=O)(=O)N3CCCCC3)c2)C1=O (centres undefined) | 0% | -16% | u | 2%
COCC(=O)Nc1ccc(S(=O)(=O)N2CCCC2)cc1 | 0% | -9% | 8% | x
O=C(c1ccccc1F)n1c2c(c3ccccc31)CCCC2 | 0% | u | 23µM* | x
CC(C)c1ccc(NC(=O)C2(C)Cc3c(-c4cccc(C(F)(F)F)c4)ccnc3O2)cc1 (centres undefined) | -7% | u | 16µM* | x
COc1cccc(CNC(=O)C(C)n2ncn3cccc3c2=O)c1OC (centres undefined) | -2% | -10% | -3% | 6%
O=C(Nc1ccccc1C(=O)NCC1CCCO1)c1ccc(Cl)cc1 (centres undefined) | 0% | -1% | u | 1%
CN(Cc1ccccc1)C1=CC(=[N+]2CCCCC2)CC(C)(C)C1 | -4% | 0.01µM* | 0.15µM* | 8%
